Assay outcomes (PubChem BioAssay)
Shown are actives, neighbours in structure and some others; about 4.6% of the full set was active somewhere.
ADAM17 inh = ADAM17 inhibition, QFRET primary screen. P78536. recombinant ADAM17, EDANS/DABCYL FRET peptide cleavage. inhibition, % at 6.95 µM. actives 0.83% (n = 370,000). AID 720648;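 active means inhibition above the mean of compounds lying between control limits plus 3 SD, set per campaign, cut at about 8.5% in these data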;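 further: 0% = DMSO-only wells as the low control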
Target sequence (P78536 215-824 limits assumed): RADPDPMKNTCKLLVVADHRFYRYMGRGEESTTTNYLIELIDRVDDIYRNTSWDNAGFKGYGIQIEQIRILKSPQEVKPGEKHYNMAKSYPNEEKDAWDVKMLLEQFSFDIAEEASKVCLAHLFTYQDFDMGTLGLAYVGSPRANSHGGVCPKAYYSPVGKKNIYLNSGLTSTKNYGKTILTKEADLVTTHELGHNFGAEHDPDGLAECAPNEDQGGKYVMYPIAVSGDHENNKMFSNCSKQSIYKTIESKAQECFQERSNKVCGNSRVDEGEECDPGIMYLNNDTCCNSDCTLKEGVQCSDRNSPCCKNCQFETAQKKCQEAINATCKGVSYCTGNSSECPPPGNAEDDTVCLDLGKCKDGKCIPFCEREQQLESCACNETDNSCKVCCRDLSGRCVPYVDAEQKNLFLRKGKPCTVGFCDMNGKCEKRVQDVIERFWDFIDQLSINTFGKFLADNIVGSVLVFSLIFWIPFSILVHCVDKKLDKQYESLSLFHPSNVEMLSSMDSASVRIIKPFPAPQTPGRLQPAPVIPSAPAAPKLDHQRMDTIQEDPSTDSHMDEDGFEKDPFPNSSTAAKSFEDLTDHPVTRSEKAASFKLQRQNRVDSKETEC
KLK7 zymogen act = proKLK7 (human) activation, primary screen. P49862. purified proKLK7, EDANS-DABCYL substrate fluorescence; 100% is mature enzyme control, 0% vehicle. activation, % at 7 µM. actives 0.9% (n = 370,000);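 active means activation above the mean of all tested compounds plus 3 SD, computed per campaign excluding outliers beyond control limits, cut at about 13% in these data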
NR3A LBD binder = NR3A (human) ligand-binding domain modulation; NR3A LBD differential scanning fluorimetry, Tm shift; 0% = protein alone, 100% = glycine-bound protein; Tm shift relative to glycine control, % at 25 µM; actives 2.5% (n = 340,000); AID 1259313;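 active means melting temperature shift of at least 10% of the positive control shift, at one fixed dose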
ADAM10 inh = ADAM10 inhibition, QFRET primary screen; O14672; recombinant ADAM10, EDANS/DABCYL FRET peptide cleavage, 3 h; inhibition, % at 7 µM; actives 0.62% (n = 370,000); AID 720582;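 active means inhibition above a per-campaign cutoff equal to the mean of compounds falling between control-based bounds plus 3 SD, cut at about 20% in these data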;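 further: 0% = DMSO wells while the 100% control is not disclosed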
FAS TE block = blocks the thioesterase domain of human fatty acid synthase; P49327; recombinant FAS-TE, OMFH fluorogenic substrate, fluorescence endpoint; inhibition, % at 15 µM; actives 0.67% (n = 360,000); AID 602261;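 active means compounds whose normalised, plate-corrected inhibition of enzyme fluorescence in the single-dose primary screen is 50% or more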;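 further: 0% = DMSO with enzyme and 100% = substrate without enzyme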
The depositor's hits bear a star; nt = not tested or not shown; ! = a repeat was not active.

SMILES	ADAM17 inh	KLK7 zymogen act	NR3A LBD binder	ADAM10 inh	FAS TE block
CCc1ccc(-c2cc(C)no2)cc1S(=O)(=O)NCCN1CCC(C)CC1	-4	0	15*	-9	-3
CN(C)CCC(c1ccc(Cl)cc1)c1ccccn1 (centres undefined)	-4	0	16*!	-2	-3
O=C(NCc1ccccn1)c1ccccc1OCc1ccc(F)cc1	-6	0	0	-11	3
COc1ccc(C(=O)N2CCCC(c3cc(C(=O)NCc4ccccc4)no3)C2)cc1 (centres undefined)	-2	-1	nt	-12	-2
O=S(=O)(c1ccccc1)N1CCCc2nc(-c3ccccc3)ccc21	0	1	nt	5	nt
Cc1ccc(NC(=O)c2ccc(CS(=O)(=O)Cc3ccccc3C)o2)c(C)c1	-1	1	nt	-11	nt
C#CCNC(=O)C[C@H]1C[C@@]2(C(=O)OC)C(=C[C@H](C3CCCC3)O[C@@H]2C)N(CCC2=CCCCC2)C1=O	-1	0	nt	4	nt
O=C(Nc1ccc(NC(=O)c2ccc([N+](=O)[O-])o2)cc1Cl)c1ccco1	0	0	22*	-6	-2
COc1ccc(-c2nc3ccccc3c(=O)n2O)cc1	-3	0	32*	3	1
CC1CCN(S(=O)(=O)c2ccc(C(=O)Nc3ccccc3-c3nc4ccccc4[nH]3)cc2)CC1	1	-1	31*	17	42
CC(C)NC(=O)Nc1ccc2c(c1)C(=O)N([C@H](C)CO)C[C@H](C)[C@@H](CN(C)S(=O)(=O)c1ccccc1)O2	1	0	0	11	-3
Cc1cc(C(=O)NNC(=S)NCc2ccco2)n(C)n1	1	0	0	-10	-7
CN(Cc1ccccc1)C(=O)OCc1cn(Cc2cccc(F)c2F)nn1	0	1	nt	-4	nt
COC(=O)C1CN(Cc2ccc(OC)cc2)CCS(=O)(=O)N1Cc1cn(Cc2ccccc2)nn1 (centres undefined)	-2	1	nt	-4	nt
O=C(Nc1ccccc1)c1ccc(N2CCN(c3ccccc3)CC2)c(S(=O)(=O)N2CCOCC2)c1	0	0	-1	9	56*
CCOC(=O)c1sc2nc(-c3cccnc3)ccc2c1N	-6	1	20*	-1	5
Cc1ccc(C2CCC3(CCC(=O)N3CCOC(=O)Nc3ccc(F)cc3)CC2)cc1 (centres undefined)	-2	0	nt	2	nt
O=C(N/N=C/c1c(O)ccc2ccccc12)c1[nH]ncc1Br	3	-4	30*	6	1
COCCCOc1cc(NCc2ccccc2)c2ncn(C(C)C)c2c1	5	1	1	4	-1
C=CCN1C(=O)c2n[nH]c(COC)c2C1c1ccc(C)cc1 (centres undefined)	-1	0	nt	1	nt
CC(=O)c1cccc(CN2CCC(n3nccc3NC(=O)CCc3ccccc3)CC2)c1	nt	nt	15*	nt	1
CCOc1cccc2cc(-c3nnc(NCc4ccco4)s3)c(=O)oc12	-31	-18	2	-71	-9
Cc1ccccc1N=C(NOCc1ccccc1)c1nonc1N	0	0	2	17	18
COc1ccccc1OCC(=O)N1CCN(C(=O)c2ccco2)CC1	-4	0	10*	-11	-6
O=C(Nc1ccc(Cl)c(Cl)c1)c1cccc2c1-c1ccccc1C2=O	0	0	nt	3	nt
SMILES	ADAM17 inh	KLK7 zymogen act	NR3A LBD binder	ADAM10 inh	FAS TE block
COc1ccc(COC(=O)N/N=C/c2cccs2)cc1	-1	1	32*	8	-6
COc1ccc(Cl)cc1NC(=O)CSc1nnc(C)c(=O)n1N	-1	-1	13*	5	1
O=[N+]([O-])c1ccc(COc2ccc(-c3[nH]ncc3-c3ccc(Cl)cc3)c(O)c2)cc1	4	0	35*	6	-8
COc1ccc(-n2c(SCC(=O)N(CC(C)C)CC(C)C)nnc2-c2ccncc2)cc1	-1	0	nt	-4	nt
O=C(CC1S/C(=N/N=C/c2c[nH]c3ccccc23)NC1=O)Nc1ccccc1 (centres undefined)	-19	-1	8	-75	-4
c1ccc2[nH]c(-c3cnco3)cc2c1	-10	0	11*	-15	-7
CC(C)C(=O)Nc1nnc(SCC(=O)Nc2ccc3c(c2)OCO3)s1	0	-3	36*	11	-3
